Most compounds without a hit are left out; they make up all but 17% or so of the library.
DT40 TDP1 CPT = growth inhibition of DT40 Tdp1-/-;hTDP1 cells with camptothecin (screen for TDP1 inhibitors) | chicken DT40 Tdp1-/-;hTDP1 cells + 20 nM CPT, ATP luminescence, 48 h | AID 686979 | Potency, µM (doses to about 46.2 µM), without a hit: at the highest dose activity change, negative = growth inhibition, usual class: inhibitors | 12% of 420,000 active; note: % is set by controls: 0 for no effect and ±100 for the full control effect; nearly all actives have a fitted effect of over 55% in size
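Chicken DT40 Tdp1-/- cells stably complemented with human TDP1 were seeded at 400 cells/well in medium containing 20 nM camptothecin, exposed to pin-transferred compounds, and grown at 37 °C for at least 48 hr. Viability was read as ATP luminescence.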
TDP1 cell noCPT = qHTS for Inhibitors of human tyrosyl-DNA phosphodiesterase 1 (TDP1): qHTS in cells in absence of CPT | DT40 Tdp1-/- hTDP1 cells, no CPT, ATP luminescence, 48 h | Potency, µM (titrated, usually from 46.2 µM), for the others: at the top dose activity change, negative = growth inhibition, most hits filed as inhibitors | AID 686978, 2013 | 15% of 420,000 active; note: % is set by controls: 0 for no effect and ±100 for the full control effect; nearly all actives have a fitted effect of over 55% in size
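DT40 Tdp1-/-;hTDP1 cells, no CPT (DMSO vehicle only), 400 cells/well; compounds pin-transferred; ≥48 hr, 37 °C; CellTiter-Glo 30 min RT dark, luminescence read.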
TDP1 block = TDP1 (human) enzyme inhibition; Q9NUW8; recombinant TDP1, AlphaScreen DNA substrate cleavage; Potency, µM (top dose mostly 130 µM), without a hit: at the top dose activity change, negative = inhibition, actives largely listed as inhibitors; 0.28% of 350,000 active; AID 485290; note: % is set by controls: 0 for no effect and ±100 for the full control effect; nearly all actives have a fitted effect of over 40% in size
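Steps: enzyme plus compound, 15 min RT; add biotin/phosphotyrosine-FITC oligonucleotide (15 nM final), react 5 min; add donor/acceptor beads (10 ug/ml final), 10 min; read AlphaScreen. Tdp1 at 1 nM final.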
ClpP mod = qHTS Assay for Activators of ClpP. ATP-dependent Clp protease proteolytic subunit (Bacillus subtilis (strain 168)), P80244. purified B. subtilis ClpP, FRET peptide cleavage, 20 min. Potency, µM (highest dose often 57.5 µM), without a hit: top-dose activity change, negative = active. 1.9% of 340,000 active; active = well fitted falling curve with a large enough effect; inconclusive = small, poorly fitted or top-dose-only effect; inactive = no such curve, though single readings can be large or run the other way; note: the source files actives as falling curves though it sought activators and does not explain the sign; nearly all actives have a fitted effect of over 65% in size
Target sequence (P80244 whole entry, looked up): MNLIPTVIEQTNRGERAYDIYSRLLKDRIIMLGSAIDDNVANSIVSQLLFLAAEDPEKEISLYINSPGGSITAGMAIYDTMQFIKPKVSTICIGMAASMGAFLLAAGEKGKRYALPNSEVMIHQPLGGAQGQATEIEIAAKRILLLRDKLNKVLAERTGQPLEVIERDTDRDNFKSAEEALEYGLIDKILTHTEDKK
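ClpP 10 microg/mL final, pH 8 Tris/KCl buffer with BSA, glycerol, Tween-20; compound pinned in; FRET-FV substrate; RT 20 min; Ex320/Em430; ΔFRET vs ADEP 5.8 microM, DMSO, no enzyme.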
Active calls of the source: *; ? = inconclusive; nt = no result given; ! = a repeat was not active; [ ] = dose if it differs, or a comment. Unless noted, calls come from the whole dose curve; as a rule, active = well fitted curve in the direction sought with a large enough effect; inconclusive = small, poorly fitted or top-dose-only effect, or another doubt; inactive = no such curve, though single readings can be large; an effect the other way counts as inactive or inconclusive. Potency is the fitted concentration of half-maximal effect.

SMILES | DT40 TDP1 CPT | TDP1 cell noCPT | TDP1 block | ClpP mod
Cc1ccccc1OCC(=O)OCC(=O)Nc1cc(S(=O)(=O)N2CCCCC2)ccc1Cl | 0% | -16% | nt | 1%
CNC(=O)c1cc2cc(OC)ccc2oc1=O | 4% | -1% | 2% | 28µM*
CCCC(=O)NC1CC(=O)N(c2ccc3c(c2)OCCO3)C1 (stereo not drawn) | -1% | -25% | 8% | 1%
Cc1cc(N(C)C)c(C#N)c(NCc2ccccc2)n1 | 9% | 0% | -6% | 0%
O=C1CCCN1c1ccc(C(=O)N(Cc2nnc(-c3ccccc3Cl)o2)C2CC2)cc1 | ? | ? | nt | -8%
NC(=O)c1cccc(-c2ccnc3c2CC(C(=O)NCc2ccc(F)c(F)c2)O3)c1 (stereo not drawn) | 4.6µM* | 8.2µM* | nt | -10%
COCCNCc1cc(C)n(-c2cc(S(=O)(=O)N3CCOCC3)ccc2N2CCCC2)c1C | ? | ? | nt | 1%
COC(=O)c1ccccc1NC(=O)c1cnc2c(-c3cccc(C)c3)c(C)nn2c1C | -2% | -8% | 6% | 2%
COc1ccc(C(=O)N2c3ccc(F)cc3CCC2C)cc1OC (stereo not drawn) | ? | ? | 7% | -13%
CCNC(=O)C1(C)CCCN(C(=O)c2ccc3sccc3c2)C1 (stereo not drawn) | -12% | 2% | nt | 0%
CCOc1ccc(NC(=O)c2c(NC(=O)c3ccccc3Br)sc3c2CCC(C)C3)cc1 (stereo not drawn) | ? | ? | -7%[12.3 µM] | ?
CCC(=O)Nc1nnc(S(=O)(=O)N(CC)c2cc(C)cc(C)c2)s1 | 3% | -5% | nt | 0%
Nc1ncnc2c1ncn2[C@@H]1O[C@H](COP(=O)(O)OP(=O)(O)OC[C@H]2OC(O)[C@H](O)[C@@H]2O)[C@@H](O)[C@H]1O (stereo partly drawn) | -20% | ? | -1% | nt
N#Cc1ccccc1NC(=O)COc1ccccc1C(=O)Nc1ccccc1 | 16µM* | ? | -4% | -7%
COCCN1C[C@@H](CO)O[C@@H](n2cnc3c(NCC(C)C)ncnc32)C1 | -5% | -6% | nt | 2%
CC1CN(c2ccc([N+](=O)[O-])c(NCCOc3ccccc3)c2)CC(C)N1 (stereo not drawn) | ? | ? | 8% | nt
CN(C(=O)CSc1cc(C(=O)c2nccn2C)c2ccccc2n1)c1ccccc1 | 15µM* | 18µM* | 2% | nt
CC(C)C1N(C(=O)N2CCOCC2)CCN1S(=O)(=O)c1ccccc1 (stereo not drawn) | -2% | 11% | nt | nt
COc1cccc(/C=N/Nc2nc3ccccc3n3cnnc23)c1 | -15% | ? | 5% | -6%
N=c1n(CCN2CCCCC2)c2ccccc2n1CC(=O)c1cccc([N+](=O)[O-])c1 | ? | 18µM* | nt | 1%
CN(C)S(=O)(=O)c1cc(NC(=O)CSc2nn(-c3ccc(Cl)cc3)c(=S)s2)ccc1Cl | ? | ? | 11% | -2%
O=S(=O)(NC1c2cccc3cccc(c23)C1N1CCNCC1)c1ccc(Cl)cc1 (stereo not drawn) | 13µM* | 12µM* | 0% | nt
Cc1ccc(S(=O)(=O)N(C(=O)c2ccco2)c2cc3sc(=O)oc3c3ccccc23)cc1 | 5.2µM* | 2.6µM* | 11% | 1%
CC(=O)c1ccc(N2CCN(C(=O)C3CCN(S(=O)(=O)c4cccs4)CC3)CC2)cc1 | ? | 13µM* | 1% | nt
Cc1ccc(C)c(C(=O)CCC(=O)Nc2ccc(N3CCN(C)CC3)cc2C)c1 | ? | -13% | 0% | 1%
SMILES | DT40 TDP1 CPT | TDP1 cell noCPT | TDP1 block | ClpP mod
COc1ccccc1/C=C/C(=O)OCC(=O)NC1CC1 | 8% | -7% | 3% | nt
COc1cccc(-n2c(SCC(=O)N3CCCCC3)nc3c([nH]c4ccccc43)c2=O)c1 | ? | 21µM* | 0% | -7%
Cc1ccc(-n2nc(C(C)(C)C)cc2NC(=O)Nc2ccc(OCCN3CCOCC3)c3ccccc23)cc1 | -112% | ? | nt | nt
Cc1cc(C(=O)CSc2n[nH]c(N)n2)c(C)n1-c1ccc2c(c1)OCO2 | ? | 23µM* | 11% | 0%
CCOC(=O)c1sc(N(Cc2ccccc2)C(=O)COC(=O)c2ccc(O)cc2)nc1C | 9.2µM* | 5.8µM* | 11% | -6%
COc1ccc2oc(C(=O)OCC(=O)N(Cc3ccccc3)C(C)C)c(C)c2c1 | ? | -29% | nt | 32µM*
Cc1ccc(Cl)cc1N1CCN(CCCNc2ncnc3onc(-c4ccc(F)cc4)c23)CC1 | 15µM* | 18µM* | -4% | 0%
CN(C)S(=O)(=O)c1cccc(C(=O)N2CCN(S(=O)(=O)c3ccc4c(c3)OCCO4)CC2)c1 | ? | 16µM* | nt | 0%
Cc1ccccc1C(=O)N1CCC2CC1c1cc(-c3ccc(F)cc3)ccc12 (stereo not drawn) | ? | 18µM* | nt | 0%
COc1ccc(-c2coc3c(C(=O)Nc4cccc(C(C)=O)c4)cccc23)c(C)c1 | 18µM* | 21µM* | nt | -13%
COc1ccc(N2C[C@H](CSC)[C@@H](CC(=O)Nc3ccc(Br)cc3)C2=O)cc1 | ? | 21µM* | nt | -4%
C=CCc1cccc(/C=N/NC(=O)C[n+]2ccccc2)c1O | ? | ? | nt | 0%
CCOC(=O)Cc1csc(NC(=O)/C=C/c2ccco2)n1 | -11% | -11% | -4% | -2%
CC(C)(C)C(=O)/C=C1\NC(=O)CS1 | 19% | -3% | 2% | nt
Cc1ccccc1NC(=O)c1ccccc1OCC(=O)Nc1ccc(Br)cc1 | ? | 14µM* | nt | -9%
COc1ccc2c(c1)OC(C)(C)C(c1ccccc1)C2c1ccc(OCCN2CCCC2)cc1 (stereo not drawn) | 21µM* | 27µM* | nt | nt
CCc1ccc([C@@H]2CC=C(C(=O)O)[C@H](c3ccccc3F)N2S(=O)(=O)c2ccc(C)cc2)cc1 | -12% | 1% | 0% | -5%
